Among the data in PubChem BioAssay (Tox21) are Potency values, retold here.

Values without a mark were called inactive. Records with an inconclusive call do not appear. Activity calls are given as the source filed them. Unless noted, the call rests on the fitted dose curve.

A short description of assay [1]: Nuclear factor erythroid 2-related factor 2/antioxidant responsive element (Nrf2/ARE) small molecule agonists: qHTS cell viability counter screen in human keratinocytes (AID 1919968; active means well fitted curve in the direction sought with a large enough effect in the repeat runs; an effect the other way counts as inactive or inconclusive; further: nearly all actives have a fitted effect of over 55% in size). In outline:
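Parallel cytotoxicity read: KeratinoSens HaCaT cells, compound treatment 23 h, viability by CellTiter-Fluor fluorescence 1 h post-reagent.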
In general terms: Quantitative high-throughput screening tests each substance at several concentrations.

Assay [2] concerns the target Gonadotropin-releasing hormone receptor (Homo sapiens) (UniProt P30968). The assay can be described thus: Human gonadotropin-releasing hormone receptor (GnRHR) small molecule agonists, calcium flux assay in GnRHR-HEK293 cells (AID 1920063). Further: nearly all actives have a fitted effect of over 35% in size. In outline:
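Calcium flux, agonist mode, human GnRHR stably integrated in HEK293; dye 1 h at 37 C before compound; Ex/Em=480/540 kinetic read, 3 min; 15 concentrations, triplicate.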
A general note: Calcium flux is commonly read through the fluorescence of an indicator in the cells.

Assay [3] has as its target KiSS-1 receptor (Homo sapiens) (UniProt Q969F8). The assay can be described thus: Human kisspeptin (KISS1R) small molecule agonists, calcium flux assay in KISS1R-HEK293 cells (AID 1920064; active means well fitted curve in the direction sought with a large enough effect in the repeat runs; an effect the other way counts as inactive or inconclusive). In outline: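 Triplicate 15-concentration series were applied to dye-loaded human KISS1R HEK293 cells, and agonist-evoked calcium fluorescence was captured for 3 min.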
A short description of assay [4]: G protein-coupled receptor (GPCR) small molecule agonists, calcium flux assay: HEK293 wild type cell line counter screen (AID 1920065). The method, boiled down:
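Non-specific calcium responders were flagged by adding DMSO-dissolved compounds to dye-loaded cells and reading 480/540 nm fluorescence each second for 3 min; ATP served as positive control.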

Assay [5] can be described thus: p53 small molecule agonists, cell-based qHTS assay: qHTS cell viability counter screen (AID 1963581). Further: nearly all actives have a fitted effect of over 45% in size. The method, boiled down:
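Multiplexed with the reporter read, a CellTiter-Glo step (30 min, room temperature) gauges ATP-based viability of HCT-116 p53RE-bla cells after 16 h compound incubation at 37 C.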

Assay [6] deals with 5-hydroxytryptamine receptor 2A (Homo sapiens) (UniProt P28223). The assay can be described thus: 5-hydroxytryptamine receptor 2A (HTR2A) small molecule antagonists, cell-based qHTS assay (AID 1963586). Further: nearly all actives have a fitted effect of over 45% in size. The method, boiled down:
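CHO cells stably expressing human HTR2A were plated for 18 h at 37 C, then loaded with calcium dye for 1 h. Compounds were preincubated 5 min at room temperature before DOI (4 nM solution) was added. Kinetic fluorescence was read for 3 min.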

For assay [7] the target is unchanged. As to the kind of experiment: 5-hydroxytryptamine receptor 2A (HTR2A) small molecule agonists, cell-based qHTS assay (AID 1963587). Further: nearly all actives have a fitted effect of over 30% in size. In outline:
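CHO cells stably expressing human HTR2A, plated 18 h, loaded with calcium dye 1 h at 37 C. Agonist mode: compounds added and intracellular calcium fluorescence recorded kinetically for 2 min at 1 sec intervals.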

The target of assay [8] is Muscarinic acetylcholine receptor M1 (Homo sapiens) (UniProt P11229). The assay can be described thus: Cholinergic receptor muscarinic 1 (CHRM1) small molecule antagonists, cell-based qHTS assay (AID 1963588). Further: nearly all actives have a fitted effect of over 40% in size. The method, boiled down:
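Compounds were tested at 15 concentrations in three independent runs. Dye-loaded CHRM1-CHO cells were exposed 5 min at room temperature before stimulation by acetylcholine added at 50nM. Intracellular calcium was read kinetically on FDSS for 3 min.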

The target is the same in assay [9]. As to the kind of experiment: Cholinergic receptor muscarinic 1 (CHRM1) small molecule agonists, cell-based qHTS assay (AID 1963589). Further: nearly all actives have a fitted effect of over 35% in size. In outline: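 qHTS, 15-point titration, 3 independent runs: compounds pin-transferred onto dye-loaded CHRM1-CHO cells (human M1), calcium fluorescence followed every second to detect agonism.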
Assay [10] in a line: cAMP Responsive Elements (CRE) small molecule agonists, cell-based qHTS assay (AID 1963590). In outline: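 Quantitative HTS for CRE agonists: HEK 293T CRE-bla cells, overnight plating, 3 h compound incubation at 37 C/5% CO2, then 2 h room-temperature LiveBLAzer B/G FRET substrate loading.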
A short description of assay [11]: cAMP Responsive Elements (CRE) small molecule antagonists, cell-based qHTS assay (AID 1963591; active means well fitted inhibition curve with a large enough effect in the signal ratio in the repeat runs, not every such curve was filed as active; the % refers to the signal ratio; further: potency means the concentration at half of the fitted maximal effect). In outline: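 Fluorescence intensity from cleaved LiveBLAzer B/G substrate (2 h, room temperature) quantified CRE-bla activity in HEK 293T cells exposed 3 h to compound with 0.25 uM final NKH477.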
Assay [12] deals with Beta-2 adrenergic receptor (Homo sapiens) (UniProt P07550). As to the kind of experiment: Adrenergic beta2 receptor (ADRB2) small molecule antagonists, cell-based qHTS assay (AID 1963592). Further: series mostly up to about 92 µM; nearly all actives have a fitted effect of over 50% in size. In outline: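 Assay format: CHO-ADRB2 cells, 18-20hr seeding at 37C/5% CO2, then compound plus 1nM isoproterenol agonist mix for 0.5hr RT. Homogeneous time-resolved fluorescence cAMP detection after 1hr, expressed as 665/615 nm ratio.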
Sequence of Beta-2 adrenergic receptor (Homo sapiens) (P07550 whole entry, looked up): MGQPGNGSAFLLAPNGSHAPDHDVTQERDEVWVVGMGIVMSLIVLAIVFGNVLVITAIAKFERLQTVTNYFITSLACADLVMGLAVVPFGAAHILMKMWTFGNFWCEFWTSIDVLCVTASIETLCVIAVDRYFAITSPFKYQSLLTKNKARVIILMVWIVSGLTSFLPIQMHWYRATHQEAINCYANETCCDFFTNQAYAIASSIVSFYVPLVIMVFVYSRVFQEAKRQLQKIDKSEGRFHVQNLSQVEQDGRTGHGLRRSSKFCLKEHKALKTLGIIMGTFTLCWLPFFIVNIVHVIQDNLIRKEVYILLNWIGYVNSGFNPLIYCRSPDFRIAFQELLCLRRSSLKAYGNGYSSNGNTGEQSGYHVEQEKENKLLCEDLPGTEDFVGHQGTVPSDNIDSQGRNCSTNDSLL

Assay [13] concerns the target D(2) dopamine receptor (Homo sapiens) (UniProt P14416). As to the kind of experiment: Dopamine D2 receptor (DRD2) small molecule antagonists, cell-based qHTS assay (AID 1963595; active means well fitted inhibition curve with a large enough effect in the signal ratio in the repeat runs, with a control signal flat; the % refers to the signal ratio). The method, boiled down:
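HEK293 cells stably expressing DRD2, preincubated with 0.1 mM Ro20-1724 and compounds 10 min, were stimulated with 200 nM NKH477 plus 12 nM quinpirole for 30 min at room temperature; cAMP measured by HTRF (665/620 nm).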

A short description of assay [14]: p53 small molecule agonists, cell-based qHTS assay with human liver microsomes (AID 1963577). The method, boiled down: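 p53RE-bla reporter cells were pre-incubated 5 h at 37 C, then treated with compounds plus human liver microsomes (0.5 mg/mL final) and NADPH (0.5 mg/mL final) for 16 h at 37 C. Beta-lactamase activity was read by LiveBLAzer fluorescence after 2 h at room temperature.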

Assay [15] in a line: p53 small molecule agonists, cell-based qHTS assay with rat liver microsomes (AID 1963578). In outline:
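p53RE-bla cells were exposed to compounds together with rat liver microsomes (0.5 mg/mL final) and NADPH (0.5 mg/mL final) for 16 h at 37 C, then read by LiveBLAzer beta-lactamase fluorescence after 2 h at room temperature.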

A short description of assay [16]: p53 small molecule agonists, cell-based qHTS assay with rat liver microsomes: qHTS cell viability counter screen (AID 1963580). Further: nearly all actives have a fitted effect of over 45% in size. In outline:
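After the beta-lactamase ratio was read, CellTiter-Glo was added to the same wells and luminescence measured at 30 min; cells had been treated 16 h at 37 C with compounds, rat liver microsomes and NADPH (0.5 mg/mL final each).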

The nature of assay [17]: p53 small molecule agonists, cell-based qHTS assay (AID 1963582; active means well fitted activation curve with a large enough effect in the signal ratio in the repeat runs, not every such curve was filed as active; the % refers to the signal ratio). In outline: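 Beta-lactamase reporter cells (p53RE-bla) treated with compounds for 16 h at 37 C; FRET substrate, 2 h, room temperature; fluorescence intensity.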
The target of assay [18] is Beta-2 adrenergic receptor (Homo sapiens) (UniProt P07550). As to the kind of experiment: Adrenergic beta2 receptor (ADRB2) small molecule agonists, cell-based qHTS assay (AID 1963593).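 Further: CHO cells stably overexpressing human ADRB2.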 In outline:
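CHO cells stably over-expressing ADRB2 were plated overnight at 37C, then dosed with compounds plus a stimulation mix containing 100uM IBMX and 25uM Ro-20-1724 for 0.5hr at room temperature. cAMP was measured by HTRF competition, 1hr.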

The target of assay [19] is D(2) dopamine receptor (Homo sapiens) (UniProt P14416). As to the kind of experiment: Dopamine D2 receptor (DRD2) small molecule agonists, cell-based qHTS assay (AID 1963594). Further: nearly all actives have a fitted effect of over 35% in size. The method, boiled down:
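HEK293 cells stably expressing human DRD2, pre-treated with PDE inhibitor Ro20-1724 (0.1 mM final) and compound 10 min at room temperature, then stimulated with NKH477 (200nM […]) for 30 min. cAMP read by HTRF (665/620 nm).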

Assay [20] can be described thus: p53 small molecule agonists, cell-based qHTS assay with human liver microsomes: qHTS cell viability counter screen (AID 1963579). Further: nearly all actives have a fitted effect of over 45% in size. In outline: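 p53RE-bla cells (4,000/well) were pre-incubated 5 h at 37 C, then given compounds in DMSO plus human liver microsomes (0.5 mg/mL final) and NADPH (0.5 mg/mL final) for 16 h at 37 C. Viability was read by CellTiter-Glo luminescence.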

Sequence of Gonadotropin-releasing hormone receptor (Homo sapiens) (P30968 whole entry, looked up): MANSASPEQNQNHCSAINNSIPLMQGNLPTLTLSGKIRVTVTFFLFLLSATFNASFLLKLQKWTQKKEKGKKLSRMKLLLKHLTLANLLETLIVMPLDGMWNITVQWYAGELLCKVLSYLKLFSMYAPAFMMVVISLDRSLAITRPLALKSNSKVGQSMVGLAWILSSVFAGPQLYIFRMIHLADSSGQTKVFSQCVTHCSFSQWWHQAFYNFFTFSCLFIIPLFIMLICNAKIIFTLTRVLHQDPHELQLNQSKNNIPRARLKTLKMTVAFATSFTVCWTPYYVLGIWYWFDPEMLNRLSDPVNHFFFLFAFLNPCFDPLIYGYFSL
Sequence of Muscarinic acetylcholine receptor M1 (Homo sapiens) (P11229 whole entry, looked up): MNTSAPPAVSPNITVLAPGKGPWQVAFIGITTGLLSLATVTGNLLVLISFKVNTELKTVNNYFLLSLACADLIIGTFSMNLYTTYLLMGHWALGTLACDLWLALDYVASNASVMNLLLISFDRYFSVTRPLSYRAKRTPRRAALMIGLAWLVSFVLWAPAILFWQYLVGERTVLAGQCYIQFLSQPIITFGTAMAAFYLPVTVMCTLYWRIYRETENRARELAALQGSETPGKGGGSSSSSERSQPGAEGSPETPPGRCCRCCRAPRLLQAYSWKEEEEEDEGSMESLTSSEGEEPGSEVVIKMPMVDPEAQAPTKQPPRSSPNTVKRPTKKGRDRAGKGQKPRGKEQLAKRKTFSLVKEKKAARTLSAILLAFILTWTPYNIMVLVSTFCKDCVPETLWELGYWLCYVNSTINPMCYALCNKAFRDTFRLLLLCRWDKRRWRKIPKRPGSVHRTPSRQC
Sequence of 5-hydroxytryptamine receptor 2A (Homo sapiens) (P28223 whole entry, looked up): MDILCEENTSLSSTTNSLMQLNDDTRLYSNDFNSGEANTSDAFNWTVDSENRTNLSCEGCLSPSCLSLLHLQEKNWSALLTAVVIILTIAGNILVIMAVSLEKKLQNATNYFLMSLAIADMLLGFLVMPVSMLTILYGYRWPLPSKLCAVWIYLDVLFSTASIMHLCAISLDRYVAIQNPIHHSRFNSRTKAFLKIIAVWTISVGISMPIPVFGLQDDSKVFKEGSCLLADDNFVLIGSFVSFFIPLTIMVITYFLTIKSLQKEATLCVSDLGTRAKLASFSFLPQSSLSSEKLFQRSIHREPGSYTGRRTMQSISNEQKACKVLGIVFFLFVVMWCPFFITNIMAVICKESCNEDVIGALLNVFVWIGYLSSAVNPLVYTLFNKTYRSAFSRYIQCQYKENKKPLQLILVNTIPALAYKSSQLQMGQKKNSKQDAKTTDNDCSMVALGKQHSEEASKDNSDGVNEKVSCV
Sequence of D(2) dopamine receptor (Homo sapiens) (P14416 whole entry, looked up): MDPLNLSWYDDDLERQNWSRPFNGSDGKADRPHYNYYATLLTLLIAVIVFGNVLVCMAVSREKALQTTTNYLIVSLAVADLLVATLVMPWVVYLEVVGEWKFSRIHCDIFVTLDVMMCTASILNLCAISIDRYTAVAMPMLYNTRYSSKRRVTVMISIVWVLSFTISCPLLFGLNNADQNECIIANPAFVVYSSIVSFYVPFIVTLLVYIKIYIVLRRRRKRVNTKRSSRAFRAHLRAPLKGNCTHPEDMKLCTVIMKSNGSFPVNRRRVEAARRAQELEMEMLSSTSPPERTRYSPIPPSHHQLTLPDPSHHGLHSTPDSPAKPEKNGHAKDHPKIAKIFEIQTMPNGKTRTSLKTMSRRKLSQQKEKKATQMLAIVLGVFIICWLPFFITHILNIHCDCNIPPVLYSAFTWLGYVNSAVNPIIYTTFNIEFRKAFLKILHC
Sequence of KiSS-1 receptor (Homo sapiens) (Q969F8 whole entry, looked up): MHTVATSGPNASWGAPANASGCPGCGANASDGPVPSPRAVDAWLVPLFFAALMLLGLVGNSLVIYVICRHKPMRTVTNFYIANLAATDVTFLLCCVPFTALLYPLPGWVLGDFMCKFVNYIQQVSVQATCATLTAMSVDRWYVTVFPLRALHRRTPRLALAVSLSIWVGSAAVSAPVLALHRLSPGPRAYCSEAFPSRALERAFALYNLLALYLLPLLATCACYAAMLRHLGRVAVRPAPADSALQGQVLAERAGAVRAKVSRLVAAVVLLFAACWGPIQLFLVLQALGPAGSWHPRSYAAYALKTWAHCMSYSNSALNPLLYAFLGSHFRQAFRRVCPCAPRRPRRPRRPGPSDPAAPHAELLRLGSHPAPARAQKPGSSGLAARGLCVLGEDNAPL

As for `O=S(=O)(c1cccc2cnccc12)N1CCCNCC1`, the Potency result in assay [1], in assay [2], in [3], in assay [4], in assay [5] and in [6] was “inactive” in each case. The Potency result in assay [7], in [8], in assay [9], in [10], in assay [12] and in [13] was “inactive” throughout. In addition, the Potency in assay [11] is 29.8 µM (active).
On to `COC(=O)CCCCCCCC(=O)OC`, for which the Potency result in assay [1], in assay [2], in assay [3], in [14], in assay [15] and in [16] was “inactive” in each case. In addition, the Potency entry in assay [5], in [17], in assay [6], in [7], in assay [8] and in assay [9] was “inactive” each time. For the same molecule, the Potency entry in assay [10], in assay [11], in assay [12], in assay [18], in assay [19] and in assay [13] was “inactive” each time.
Regarding `COC(OC)(C(=O)c1ccccc1)c1ccccc1`, the Potency result in assay [1], in assay [2], in assay [3], in assay [4], in assay [16] and in assay [5] was “inactive” throughout. Also, the Potency entry in [6], in assay [7], in [8], in assay [9], in assay [10] and in assay [11] was “inactive” each time. Moreover, the Potency result in [12], in [18], in [19] and in assay [13] was “inactive” in each case.
Turning to `O=C(O)Cc1ccc(OCCNC[C@H](O)c2ccccc2)cc1`, the Potency entry in assay [1], in [2], in assay [3], in assay [20], in assay [16] and in [5] was “inactive” in each case. In addition, the Potency entry in assay [6], in assay [7], in [8], in [9], in assay [10] and in assay [11] was “inactive” each time. The Potency result in [12], in assay [19] and in assay [13] was “inactive” in each case.
`COC(C)(C)CC(C)=O`: the Potency result in [1], in [2], in assay [3], in assay [14], in assay [15] and in assay [20] was “inactive” throughout. In addition, the Potency entry in assay [16], in assay [5], in assay [17], in [6], in assay [7] and in [8] was “inactive” throughout. Also, the Potency entry in [9], in [10], in assay [11], in assay [12], in assay [18] and in assay [19] was “inactive” each time. The Potency entry in [13] is “inactive”.
Regarding `C=Cc1ccncc1`, the Potency result in [1], in assay [2], in assay [3], in assay [14], in assay [15] and in assay [16] was “inactive” in each case. Also, the Potency entry in assay [5], in assay [6], in assay [7], in assay [8], in [9] and in assay [10] was “inactive” in each case. Besides, the Potency entry in [11], in [12] and in assay [19] was “inactive” each time.
As for `COc1nc(N)nc2c1ncn2[C@@H]1O[C@H](CO)[C@@H](O)[C@@H]1O`, the Potency result in assay [1], in assay [2], in [3], in assay [14], in assay [15] and in assay [20] was “inactive” each time. Also, the Potency result in [16], in assay [5], in assay [17], in assay [6], in assay [7] and in assay [8] was “inactive” each time. The Potency entry in assay [9], in assay [10], in [11], in assay [12], in assay [18] and in assay [19] was “inactive” in each case.
In the case of `CN(C)CCCCCCN(C)C`, the Potency result in [1], in [2], in assay [3], in assay [4], in assay [6] and in assay [7] was “inactive” throughout. The Potency result in assay [8], in assay [9], in assay [10], in assay [11], in [12] and in assay [18] was “inactive” each time. The Potency result in assay [19] and in [13] was “inactive” throughout.
